Assay [1] concerns the target Tyrosine-protein kinase CSK (Homo sapiens) (UniProt P41240). Conditions: at 1 µM.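 Also: each value is an averaged inhibition reading.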
In assay [2] the target is T1, Discoidin domain-containing receptor 2 (Homo sapiens) (UniProt Q16832).
T1 sequence (whole entry): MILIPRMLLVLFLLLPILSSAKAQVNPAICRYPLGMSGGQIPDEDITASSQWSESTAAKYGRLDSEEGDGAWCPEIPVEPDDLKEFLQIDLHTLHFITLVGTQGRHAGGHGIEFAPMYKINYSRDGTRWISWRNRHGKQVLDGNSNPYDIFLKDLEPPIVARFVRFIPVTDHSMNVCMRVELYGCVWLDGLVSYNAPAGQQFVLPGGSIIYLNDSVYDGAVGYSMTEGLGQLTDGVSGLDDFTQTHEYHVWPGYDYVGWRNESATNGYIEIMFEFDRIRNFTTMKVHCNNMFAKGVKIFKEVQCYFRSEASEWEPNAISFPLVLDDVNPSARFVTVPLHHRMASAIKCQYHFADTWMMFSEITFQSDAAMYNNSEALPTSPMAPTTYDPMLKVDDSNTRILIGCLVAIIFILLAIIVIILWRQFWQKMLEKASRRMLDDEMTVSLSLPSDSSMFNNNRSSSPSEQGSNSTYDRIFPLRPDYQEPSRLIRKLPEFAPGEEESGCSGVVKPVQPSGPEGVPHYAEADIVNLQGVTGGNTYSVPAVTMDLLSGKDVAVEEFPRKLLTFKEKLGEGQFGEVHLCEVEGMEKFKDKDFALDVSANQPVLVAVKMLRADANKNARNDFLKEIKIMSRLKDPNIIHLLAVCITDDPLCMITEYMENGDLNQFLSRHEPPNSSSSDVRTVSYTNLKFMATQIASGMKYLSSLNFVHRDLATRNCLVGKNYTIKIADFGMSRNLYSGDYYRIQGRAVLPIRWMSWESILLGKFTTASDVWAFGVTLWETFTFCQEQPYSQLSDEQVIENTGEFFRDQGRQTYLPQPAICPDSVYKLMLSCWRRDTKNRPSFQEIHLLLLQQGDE
Conditions: at 0.1 µM.

Assay [3] addresses T1, Discoidin domain-containing receptor 2 (Homo sapiens). Conditions: at 1 µM.
Assay [4] concerns the target Epidermal growth factor receptor (Homo sapiens) (UniProt P00533). Conditions: at 0.1 µM.
The target is the same in assay [5]. Conditions: at 1 µM.
Assay [6] concerns Epidermal growth factor receptor (Homo sapiens), P00533 [L858R]. Conditions: at 0.1 µM.
Assay [7] has the same test system. Conditions: at 1 µM.
In assay [8] the test system is Epidermal growth factor receptor (Homo sapiens), P00533 [L861Q]. Conditions: at 0.1 µM.
Chain of Epidermal growth factor receptor (Homo sapiens), P00533 [L861Q] (P00533 whole entry L861Q): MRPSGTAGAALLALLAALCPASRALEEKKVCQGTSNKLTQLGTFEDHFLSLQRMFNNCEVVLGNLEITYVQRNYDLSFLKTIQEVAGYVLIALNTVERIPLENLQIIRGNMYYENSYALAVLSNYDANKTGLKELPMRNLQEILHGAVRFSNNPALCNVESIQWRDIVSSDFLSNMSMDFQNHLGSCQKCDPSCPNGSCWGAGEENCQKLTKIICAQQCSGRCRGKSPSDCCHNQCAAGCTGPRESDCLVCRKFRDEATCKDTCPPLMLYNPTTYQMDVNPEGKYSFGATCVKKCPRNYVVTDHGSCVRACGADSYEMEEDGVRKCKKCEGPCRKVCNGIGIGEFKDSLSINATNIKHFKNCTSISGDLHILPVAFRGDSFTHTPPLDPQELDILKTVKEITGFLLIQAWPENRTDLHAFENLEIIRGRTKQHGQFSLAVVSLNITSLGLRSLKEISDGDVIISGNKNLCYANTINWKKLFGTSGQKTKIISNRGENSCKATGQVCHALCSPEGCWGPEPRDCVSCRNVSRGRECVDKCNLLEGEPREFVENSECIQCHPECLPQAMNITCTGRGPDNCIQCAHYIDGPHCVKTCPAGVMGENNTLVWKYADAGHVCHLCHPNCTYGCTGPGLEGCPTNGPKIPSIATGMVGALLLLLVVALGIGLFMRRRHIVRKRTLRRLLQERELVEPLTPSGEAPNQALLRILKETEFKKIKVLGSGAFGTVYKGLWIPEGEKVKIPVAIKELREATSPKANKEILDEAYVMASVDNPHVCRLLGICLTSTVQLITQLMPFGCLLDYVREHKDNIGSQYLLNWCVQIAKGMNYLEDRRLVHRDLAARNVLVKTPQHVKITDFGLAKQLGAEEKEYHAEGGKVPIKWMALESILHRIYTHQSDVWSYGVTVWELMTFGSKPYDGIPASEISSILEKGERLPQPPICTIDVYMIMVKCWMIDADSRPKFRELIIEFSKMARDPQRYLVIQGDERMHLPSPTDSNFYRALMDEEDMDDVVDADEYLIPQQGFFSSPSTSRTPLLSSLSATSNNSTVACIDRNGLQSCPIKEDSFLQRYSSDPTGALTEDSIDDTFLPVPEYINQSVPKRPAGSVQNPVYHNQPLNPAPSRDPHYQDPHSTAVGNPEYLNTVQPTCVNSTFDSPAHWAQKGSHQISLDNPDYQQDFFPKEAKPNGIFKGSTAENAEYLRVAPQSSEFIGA
The test system is the same in assay [9]. Conditions: at 1 µM.
The subject of assay [10] is Epidermal growth factor receptor (Homo sapiens), P00533 [T790M]. Conditions: at 0.1 µM.

Chain of Epidermal growth factor receptor (Homo sapiens) (P00533 whole entry): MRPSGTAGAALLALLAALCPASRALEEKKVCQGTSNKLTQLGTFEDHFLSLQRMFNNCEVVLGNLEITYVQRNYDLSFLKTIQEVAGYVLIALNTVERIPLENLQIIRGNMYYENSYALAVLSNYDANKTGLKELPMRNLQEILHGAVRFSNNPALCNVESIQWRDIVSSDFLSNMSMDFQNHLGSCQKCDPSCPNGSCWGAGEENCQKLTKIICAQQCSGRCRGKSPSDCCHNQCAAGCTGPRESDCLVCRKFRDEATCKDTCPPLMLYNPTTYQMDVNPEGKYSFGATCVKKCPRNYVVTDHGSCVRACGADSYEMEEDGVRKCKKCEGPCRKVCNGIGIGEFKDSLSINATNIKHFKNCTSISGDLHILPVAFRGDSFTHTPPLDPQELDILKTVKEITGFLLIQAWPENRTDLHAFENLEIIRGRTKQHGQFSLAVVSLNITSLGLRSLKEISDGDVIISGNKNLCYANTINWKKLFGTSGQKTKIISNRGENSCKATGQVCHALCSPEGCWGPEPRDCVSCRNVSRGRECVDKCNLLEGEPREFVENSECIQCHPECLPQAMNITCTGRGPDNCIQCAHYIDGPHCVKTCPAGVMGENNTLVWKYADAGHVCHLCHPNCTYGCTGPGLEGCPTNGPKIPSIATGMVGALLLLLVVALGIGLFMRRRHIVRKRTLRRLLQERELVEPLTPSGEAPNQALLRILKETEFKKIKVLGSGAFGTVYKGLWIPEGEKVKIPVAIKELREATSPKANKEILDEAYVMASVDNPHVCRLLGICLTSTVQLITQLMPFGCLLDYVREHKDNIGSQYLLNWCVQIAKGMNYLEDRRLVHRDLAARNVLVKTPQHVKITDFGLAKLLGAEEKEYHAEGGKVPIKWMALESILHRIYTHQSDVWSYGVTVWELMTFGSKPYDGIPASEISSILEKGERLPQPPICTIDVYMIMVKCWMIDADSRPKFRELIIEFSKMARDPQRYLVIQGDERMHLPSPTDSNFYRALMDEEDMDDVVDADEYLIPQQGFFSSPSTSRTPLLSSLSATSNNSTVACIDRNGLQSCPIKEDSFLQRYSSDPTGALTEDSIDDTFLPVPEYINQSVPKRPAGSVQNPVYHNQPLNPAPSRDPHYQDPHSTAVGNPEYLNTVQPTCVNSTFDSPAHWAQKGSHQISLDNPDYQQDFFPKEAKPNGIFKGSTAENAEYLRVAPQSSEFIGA
Chain of Epidermal growth factor receptor (Homo sapiens), P00533 [T790M] (P00533 whole entry T790M): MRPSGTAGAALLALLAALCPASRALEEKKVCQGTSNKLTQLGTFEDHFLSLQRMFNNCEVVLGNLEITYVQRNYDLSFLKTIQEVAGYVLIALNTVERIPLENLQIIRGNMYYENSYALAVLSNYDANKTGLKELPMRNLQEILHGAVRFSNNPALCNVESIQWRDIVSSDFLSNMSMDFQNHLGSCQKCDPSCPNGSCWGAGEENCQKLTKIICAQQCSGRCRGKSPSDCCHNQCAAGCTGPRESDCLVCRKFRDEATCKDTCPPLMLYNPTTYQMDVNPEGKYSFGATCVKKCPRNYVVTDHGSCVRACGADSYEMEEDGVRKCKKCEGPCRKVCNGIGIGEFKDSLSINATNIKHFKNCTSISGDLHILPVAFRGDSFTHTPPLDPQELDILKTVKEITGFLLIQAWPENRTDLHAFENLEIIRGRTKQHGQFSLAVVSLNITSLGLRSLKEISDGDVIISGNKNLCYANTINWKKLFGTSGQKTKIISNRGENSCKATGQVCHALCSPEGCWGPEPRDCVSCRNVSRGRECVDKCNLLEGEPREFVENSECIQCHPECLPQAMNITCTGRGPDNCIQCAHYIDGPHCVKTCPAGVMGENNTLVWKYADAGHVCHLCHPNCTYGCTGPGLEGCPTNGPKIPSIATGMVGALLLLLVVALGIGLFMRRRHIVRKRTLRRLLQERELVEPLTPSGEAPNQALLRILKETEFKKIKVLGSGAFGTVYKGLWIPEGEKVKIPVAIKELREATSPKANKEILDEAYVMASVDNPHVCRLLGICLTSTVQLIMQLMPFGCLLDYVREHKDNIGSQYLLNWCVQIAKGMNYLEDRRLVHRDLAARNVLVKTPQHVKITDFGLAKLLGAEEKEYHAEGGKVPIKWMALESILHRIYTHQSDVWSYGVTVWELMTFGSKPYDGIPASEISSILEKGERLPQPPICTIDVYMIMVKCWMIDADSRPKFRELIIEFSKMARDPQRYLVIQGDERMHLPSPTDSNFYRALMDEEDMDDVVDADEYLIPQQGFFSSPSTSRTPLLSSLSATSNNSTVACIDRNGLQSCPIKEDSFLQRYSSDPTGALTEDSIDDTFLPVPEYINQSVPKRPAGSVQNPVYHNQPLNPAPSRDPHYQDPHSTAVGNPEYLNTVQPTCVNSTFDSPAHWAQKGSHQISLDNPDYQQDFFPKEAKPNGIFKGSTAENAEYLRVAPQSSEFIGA
Chain of Tyrosine-protein kinase CSK (Homo sapiens) (P41240 2-450 limits assumed): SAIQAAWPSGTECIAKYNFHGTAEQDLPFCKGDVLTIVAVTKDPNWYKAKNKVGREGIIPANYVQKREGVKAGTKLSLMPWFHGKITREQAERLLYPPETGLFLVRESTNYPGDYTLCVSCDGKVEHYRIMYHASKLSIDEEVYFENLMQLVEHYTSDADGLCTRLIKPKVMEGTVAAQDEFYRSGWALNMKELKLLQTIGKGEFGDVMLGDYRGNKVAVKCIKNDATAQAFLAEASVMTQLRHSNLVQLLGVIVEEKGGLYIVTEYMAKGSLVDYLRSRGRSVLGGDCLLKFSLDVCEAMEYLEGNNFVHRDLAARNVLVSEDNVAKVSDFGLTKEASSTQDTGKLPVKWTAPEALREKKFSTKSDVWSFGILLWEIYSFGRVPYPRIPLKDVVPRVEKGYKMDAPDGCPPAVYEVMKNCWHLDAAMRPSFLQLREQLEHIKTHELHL

With `Cc1ccc(C(=O)NC2CCCCC2)cc1-c1ccc(C(=O)NCC2CC2)cc1`, the inhibition in assay [1] came to 1.73%; in assay [2], 3.79%; in assay [3], 6.99%; in [4], 10.6%; in [5], 14.3%; in assay [6] it was 1.02%. For the same compound, the inhibition in assay [7] worked out at 0.13%; in [8], 1.18%; in [9] it was 0.87%; in assay [10] it was 0.94%.

In the case of `Fc1cccc(COc2ccc(Nc3ncnc4cc(-c5ccc[nH]5)sc34)cc2Cl)c1`, the inhibition was 1.12% in assay [1]; 0.15% in [2]; -1% in assay [3]; 66.2% in [4]; 77.3% in assay [5]; 32.5% in assay [6]. For the same compound, the inhibition amounted to 82.9% in [7], 37.8% in [8], 71.8% in [9] and 0.21% in [10].

In the case of `COc1ccccc1Nc1ncc(-c2ccccc2)o1`, the inhibition came out at 3.11% in [1]; 0.86% in [2]; 0.42% in assay [3]; 1.13% in [4]; 5.3% in assay [5]; 0.79% in assay [6]. Further, the inhibition in assay [7] came out at 0.46%; in assay [8] it was 1.31%; in [9], 1.75%; in assay [10], 2.11%.

With `Cc1cccc(-c2n[nH]cc2-c2ccc3ncccc3n2)n1`, the inhibition in [1] is 0.97%; in assay [2], 0.57%; in assay [3], 0.86%; in [4], -0.16%; in [5], 0.24%; in assay [6], -0.08%. Moreover, the inhibition in assay [7] is -1.71%; in assay [8] it was -1.59%; in assay [9] it was -1.42%; in assay [10], -0.88%.

For `CCN1CCC(CC(=O)Nc2n[nH]c3nc(-c4cccs4)c(Br)cc23)CC1`, the inhibition in assay [1] was -4.84%; in assay [2] it was -0.58%; in assay [3], 0.03%; in assay [4], 1.1%; in assay [5], 3.65%; in [6], 0.06%. In addition, the inhibition in assay [7] was 3.28%; in [8] it was -0.27%; in assay [9] it was 1.14%; in assay [10], -1.65%.

On to `CCn1c(-c2nonc2N)nc2c(C#CC(C)(C)O)nc(CN3CCCC3)cc21`, for which the inhibition is -4.12% in assay [1]; 1.3% in assay [2]; 5.64% in assay [3]; 1.34% in assay [4]; 1.12% in [5]; -0.22% in assay [6]. The inhibition in assay [7] is -1.48%; in assay [8] it was -1.77%; in [9], -4.01%; in [10] it was -2.21%.

Consider `CC(=O)Nc1cccc(C#Cc2cncnc2Nc2ccc(OCc3cccc(F)c3)c(Cl)c2)n1`, for which the inhibition stood at 3.91% in assay [1]; 2.33% in [2]; 1.71% in [3]; 69.5% in assay [4]; 77.7% in assay [5]; 24.8% in assay [6]. Also, the inhibition in assay [7] was 72.5%; in assay [8], 29.1%; in [9] it was 55.6%; in assay [10], 0.03%.

With `CS(=O)(=O)CCNCc1ccc(-c2ccc3ncnc(Nc4ccc(OCc5cccc(F)c5)c(C(F)(F)F)c4)c3c2)o1`, the inhibition in [1] was found to be 2.03%; in [2], 1.18%; in [3], 0.88%; in [4], 12.8%; in assay [5] it was 65.9%; in assay [6], 6.6%. The inhibition in [7] was determined as 46.2%; in assay [8], 20.6%; in assay [9], 40.8%; in assay [10], 2.44%.

Turning to `Cc1nnc(-c2ccc(C)c(-c3ccc(C(=O)Nc4cccc(C#N)c4)cc3)c2)o1`, the inhibition came to 6.38% in assay [1]; 1.45% in assay [2]; 1.83% in assay [3]; 6.74% in assay [4]; 8.18% in assay [5]; 0.95% in assay [6]. Also, the inhibition in assay [7] came out at 3.01%; in assay [8] it was 1.88%; in [9] it was 2.37%; in [10], 1.41%.

`N#Cc1c(NC(=O)c2cccc3ccccc23)sc2c1CCCC2`: the values for the inhibition in [1], in [2] and in assay [3] were 0.21%, 2.55% and 2.6%, respectively.

In the case of `CCn1c(-c2nonc2N)nc2cncc(C(=O)N3CC[C@H](N)C3)c21`, the inhibition in assay [1] turned out to be 5.06%; in assay [2], 1.43%; in [3], 1.61%; in assay [4], 0.8%; in assay [5], 2.64%; in assay [6], 3.22%. The inhibition in assay [7] is 5.35%; in assay [8], 3.58%; in [9], 4.5%; in assay [10] it was 2.65%.

In the case of `Fc1cccc(COc2ccc(Nc3ncnc4sc(-c5cccs5)cc34)cc2Cl)c1`, the inhibition in assay [1] was 3.11%; in assay [2], -0.48%; in [3], 0.6%.

For `CCc1cccc(NC(=O)Nc2ccc(Oc3ccc4nc(NC(=O)OC)[nH]c4c3)cc2)c1`, the inhibition was 3.75% in assay [1]; 78% in assay [2]; 80.2% in [3]; 8% in [4]; 7.33% in [5]; 2.52% in [6]. The inhibition in assay [7] came to 5.42%; in assay [8], 0.96%; in assay [9], 2.05%; in assay [10], 1.06%.

Turning to `COc1cc2c(cc1Nc1nc(N3CCc4ccccc43)c3cc[nH]c3n1)N(C(=O)CN(C)C)CC2`, the inhibition in [1] is 0.41%; in [2] it was 0.28%; in assay [3], 0.74%; in assay [4], -0.08%; in assay [5] it was 1.28%; in [6], 1.45%. For the same compound, the inhibition in assay [7] was 2.18%; in assay [8] it was 1.47%; in [9], -0.39%; in assay [10] it was 1.57%.

As for `CS(=O)(=O)CCNCc1ccc(-c2ccc3ncnc(Nc4ccc(OCc5ccccc5)c(Cl)c4)c3c2)o1`, the inhibition was determined as 5.6% in assay [1]; 3.48% in assay [2]; 9.08% in assay [3]; 82.5% in [4]; 85.6% in assay [5]; 61.7% in assay [6]. Moreover, the inhibition turned out to be 93.6% in assay [7], 52.9% in assay [8], 87.6% in assay [9] and 2.68% in [10].

As for `CN1CCC(C(=O)Nc2n[nH]c3nnc(-c4ccccc4)cc23)CC1`, the inhibition worked out at 6.5% in assay [1]; 0.55% in assay [2]; 1% in [3]; 10.2% in assay [4]; 7.57% in assay [5]; 1.7% in assay [6]. In addition, the inhibition is 3.79% in assay [7], 2.96% in [8], 6.37% in assay [9] and 1.89% in [10].

On to `NS(=O)(=O)c1cccc(-c2ccc3c(NC(=O)C4CC4)n[nH]c3c2)c1`, for which the inhibition is -3.46% in assay [1]; -0.11% in [2]; -9.65% in [3]; 0.04% in [4]; 0.71% in assay [5]; -0.88% in assay [6]. In addition, the inhibition was -2.32% in assay [7], 1.67% in [8], -0.49% in assay [9] and -1.44% in assay [10].

One may read the inhibition as the drop in the measured response relative to a control, in per cent.

Source of the values: ChEMBL document CHEMBL1961873, “Compounds: GSK PKIS; Assays: Nanosyn kinase panel” (2012).
